# Reference: ChEMBL document CHEMBL1857833, “Screening and optimization of specific chemical series against human African Trypanosomiasis (HAT)”
# Out of some 4,400 compounds screened, about 390 (8.9%) showed an effect of 50% or more. What follows is part of a selection rich in strong results, with near analogues and random picks from the rest.
# Tested on: Trypanosoma brucei
# Assay: DNDI: Inhibition of Human African Trypanosomiasis, SBRI 427, in vitro at 2 ug.mL-1
# Type: functional
row,SMILES,% inhibition [%]
1,Cc1ccc2cccc(Oc3cc(/C(N)=N/O)ccn3)c2n1,7
2,Cc1ccc(CN/C(=N\O)c2cccnc2Oc2c(F)cccc2F)o1,0
3,CCN(Cc1coc(-c2ccccc2Cl)n1)c1ccc(C)cc1,-3
4,O/N=C(\NCC1CCCO1)c1cccnc1Oc1c(F)c(F)cc(F)c1F (stereo unspecified),1
5,CCCC1=NCCN1Cc1coc(-c2cccc(OCC)c2)n1,2
6,Cc1ccc(C)c(N2CCN(Cc3coc(-c4ccc(F)cc4)n3)CC2)c1,-12
7,CCN(CCC#N)Cc1coc(-c2ccc(Cl)cc2Cl)n1,8
8,Clc1ccccc1-c1nc(CN2CCN(C/C=C/c3ccccc3)CC2)co1,-22
9,CCCc1nccn1Cc1coc(-c2cccc(F)c2)n1,5
10,Cc1ccc(/C(=N/O)N2C(C)C=CC2C)c(Oc2ccc(F)c(Cl)c2)n1 (stereo unspecified),8
11,COc1ccc(-c2nc(CNC(C)c3cccc4ccccc34)co2)cc1 (stereo unspecified),13
12,CC1CCC(C)N1/C(=N\O)c1cccnc1Oc1ccc(-n2cncn2)cc1 (stereo unspecified),9
13,Cc1cc(Oc2ccc(/C(=N/O)NCc3cc(F)cc(F)c3)cn2)cc(C(C)C)c1,17
14,CCc1nccn1Cc1coc(-c2cccc(OC)c2)n1,-9
15,COc1cc(C)ccc1Oc1nc(C)ccc1/C(=N/O)NCC(C)C,100
16,Cc1ccc(/C(=N/O)N(C)Cc2ccco2)c(Oc2cc(Cl)ccc2Cl)n1,13
17,O/N=C(/c1cccnc1Oc1ccc(F)cc1)N1Cc2ccccc2C1,4
18,Cc1cc(C)cc(Oc2ccc(/C(=N/O)NC3CCC(C)CC3)cn2)c1 (stereo unspecified),82
19,CCCN(CC1CC1)/C(=N\O)c1cccnc1Oc1ccccc1OC,24
20,COCC(C)N/C(=N\O)c1ccc(Oc2cc(C)cc(C)c2)nc1 (stereo unspecified),1
21,Cc1ccc(-c2nc(CNCc3ccc(C)o3)co2)cc1,-7
22,COCCN/C(=N\O)c1cccnc1Oc1cccc(C)c1C,0

row,SMILES,% inhibition [%]
1,CCN1CCN(Cc2coc(-c3ccc(Cl)cc3Cl)n2)CC1,22
2,O/N=C(\NCc1cccnc1)c1cccnc1OCc1ccccc1F,4
3,CC(C)(C)COc1ncccc1/C(=N/O)NCc1ccccn1,12
4,CC1CN(Cc2coc(-c3ccc(Cl)cc3Cl)n2)CC(C)O1 (stereo unspecified),14
5,C=COCCCNCc1coc(-c2ccc(C(C)(C)C)cc2)n1,53
6,COc1cccc(OC)c1CNCc1coc(-c2ccc(C)cc2)n1,22
7,C=CCc1ccc(Oc2nc(C)ccc2/C(=N/O)N2CCSCC2)c(OC)c1,48
8,CCOc1ccccc1CNCc1coc(-c2cccs2)n1,-4
9,Brc1ccccc1-c1nc(CNC2CCc3ccccc32)co1 (stereo unspecified),7
10,CSc1ccc(Oc2ccc(/C(=N/O)NCc3ccccc3C)cn2)cc1,-7
11,CCOc1ccccc1CN/C(=N\O)c1cccnc1OCc1cccc(F)c1,72
12,CC1CCCCN1Cc1coc(-c2cccc3ccccc23)n1 (stereo unspecified),3
13,COc1ccc(Oc2nc(C)ccc2/C(=N/O)N(C)Cc2cccnc2)cc1,-3
14,Cc1ccc(/C(=N/O)NCc2ccccc2)c(Oc2ccc(F)c(F)c2)n1,23
15,N/C(=N\O)c1cccnc1Oc1ccc(F)c(Cl)c1,10
16,Cc1ccc(-c2nc(Cn3ccnc3C(C)C)co2)cc1,39
17,CCCN(Cc1coc(-c2ccccc2Cl)n1)C(C)CC (stereo unspecified),-11
18,CC(=O)c1ccc(N2CCN(Cc3coc(-c4ccccc4Cl)n3)CC2)cc1,-7
19,COCC(C)NCc1coc(-c2ccccc2C)n1 (stereo unspecified),9
20,CC(NCc1coc(-c2ccc(Cl)cc2Cl)n1)C(C)(C)C (stereo unspecified),55
21,Cc1ccc(/C(=N/O)NCCC2CCCN2C)c(OCc2ccccc2)n1 (stereo unspecified),22
22,COc1ccc(-c2nc(CNC(C)CCCC(C)C)co2)cc1 (stereo unspecified),-10

row,SMILES,% inhibition [%]
1,Fc1cccc(-c2nc(CNC3CCc4ccccc43)co2)c1 (stereo unspecified),13
2,CCOc1ccccc1-c1nc(CN(CCC#N)C2CCCCC2)co1,-4
3,CC(C)c1ccc(Oc2ncccc2/C(=N/O)NCC2CCCO2)cc1 (stereo unspecified),98
4,Fc1ccccc1-c1nc(CNc2ccccc2)co1,13
5,CSc1ccc(Oc2nc(C)ccc2/C(=N/O)N2C(C)CCC2C)cc1C (stereo unspecified),23
6,Cc1ccc(/C(=N/O)NCCN2CCOCC2)c(Oc2ccc3ccccc3c2)n1,15
7,CCCC(C)NCc1coc(-c2ccc(F)cc2)n1 (stereo unspecified),-16
8,COCC(C)N/C(=N\O)c1ccc(Oc2cc(C)cc(C(C)C)c2)nc1 (stereo unspecified),18
9,CSc1ccccc1Oc1ncccc1/C(=N/O)N1CCCCC1,8
10,Oc1ccc(-c2nc(CNC3CCCCCC3)co2)cc1,16
11,COc1ccc(Oc2nc(C)ccc2/C(=N/O)NC2CCCC2)cc1,101
12,Cc1ccc(-c2nc(CN(c3ccccc3)C(C)C)co2)cc1,23
13,c1csc(-c2nc(CNCC3CCCO3)co2)c1 (stereo unspecified),2
14,Cc1ccccc1-c1nc(CN2CC(C)CC(C)C2)co1 (stereo unspecified),6
15,Fc1ccc(-c2nc(CNC34C[C@H]5C[C@@H](C3)C[C@@H](C4)C5)co2)cc1,58
16,CCN(/C(=N\O)c1ccc(C)nc1Oc1cccc(C(C)C)c1)C(C)C,-4
17,CC1CCC(N/C(=N\O)c2cccnc2Oc2c(F)cccc2F)CC1 (stereo unspecified),99
18,Cc1nccn1/C(=N\O)c1ccc(Oc2ccc(Cl)cc2)nc1,5
19,O/N=C(\NCc1ccccc1F)c1cccnc1OCc1cccc(F)c1,29
20,CC1CC(N/C(=N\O)c2cccnc2Oc2ccccc2OC(C)C)CC(C)(C)C1 (stereo unspecified),99
21,Cc1cc(C)cc(CN/C(=N\O)c2cccnc2OCc2ccccc2F)c1,83
22,CC(C)CN/C(=N\O)c1ccc(Oc2ccc3ccccc3c2)nc1,2
